Experimental data reported in article PMC7826789 (International Journal of Molecular Sciences, 2021).

How the values were obtained:
Conditions in all cases: Compound Concentration (nM):1000
MYLK4 = system: MYLK4
MYLK = system: MYLK
MYO3A = system: MYO3A
MYO3B = system: MYO3B
NDR1 = system: T1, NDR1
T1 construct: gene STK38

NDR2 = system: T2, NDR2
T2 construct: gene STK38L

NEK10 = system: NEK10
NEK11 = system: NEK11
NEK1 = system: NEK1
NEK2 = system: NEK2
NEK3 = system: NEK3
NEK4 = system: NEK4
NEK5 = system: NEK5
NEK6 = system: NEK6
NEK7 = system: NEK7
NEK9 = system: NEK9
NIK = system: T3, NIK
T3 construct: gene MAP3K14

NIM1 = system: T4, NIM1
T4 construct: gene MGC42105

NLK = system: NLK
OSR1 = system: T5, OSR1
T5 construct: gene OXSR1
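Also: KINOMEscan scanMAX binding as percent activity remaining versus control; lower means stronger binding.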

| Compound | Percent Control (MYLK4) | Percent Control (MYLK) | Percent Control (MYO3A) | Percent Control (MYO3B) | Percent Control (NDR1) | Percent Control (NDR2) | Percent Control (NEK10) | Percent Control (NEK11) | Percent Control (NEK1) | Percent Control (NEK2) | Percent Control (NEK3) | Percent Control (NEK4) | Percent Control (NEK5) | Percent Control (NEK6) | Percent Control (NEK7) | Percent Control (NEK9) | Percent Control (NIK) | Percent Control (NIM1) | Percent Control (NLK) | Percent Control (OSR1) |
| --- | --- | --- | --- | --- | --- | --- | --- | --- | --- | --- | --- | --- | --- | --- | --- | --- | --- | --- | --- | --- |
| NS(=O)(=O)c1ccc(N/N=C2\C(=O)Nc3ccc(Cl)cc32)cc1 [GW280670X] | 100% | 80% | 100% | 100% | 91% | 100% | 100% | 100% | 100% | 100% | 100% | 100% | 100% | 100% | 100% | 100% | 100% | 100% | 100% | 100% |
| CC(C)COC(=O)c1ccc2c(c1)/C(=C/Nc1ccc(S(N)(=O)=O)cc1)C(=O)N2 [GW416981X] | 100% | 100% | 100% | 100% | 66% | 100% | 100% | 100% | 94% | 100% | 95% | 90% | 100% | 100% | 100% | 83% | 95% | 86% | 100% | 100% |
| NS(=O)(=O)c1ccc(N/N=C2\C(=O)Nc3ccc(-c4cnco4)cc32)cc1 [GW276655] | 49% | 50% | 77% | 100% | 67% | 68% | 89% | 93% | 71% | 100% | 96% | 99% | 72% | 77% | 82% | 79% | 37% | 84% | 100% | 100% |
| Cc1cc(O)cc(C)c1/C=C/c1cncc(C(N)=O)c1 [GW435821X] | 100% | 97% | 100% | 100% | 99% | 100% | 100% | 100% | 100% | 100% | 89% | 86% | 100% | 100% | 100% | 100% | 100% | 100% | 92% | 100% |
| COc1ccc2[nH]c3c4[nH]c5ccc(OC)cc5c4c4c(c3c2c1)C(=O)NC4=O [GW296115X] | 49% | 6.9% | 81% | 100% | 57% | 72% | 93% | 100% | 100% | 78% | 67% | 85% | 76% | 87% | 92% | 100% | 20% | 100% | 52% | 100% |
| NS(=O)(=O)c1ccc(N/N=C2\C(=O)Nc3ccc(C(=O)NCCc4c[nH]cn4)cc32)cc1 [GW300660X] | 87% | 79% | 100% | 100% | 77% | 100% | 100% | 100% | 100% | 100% | 78% | 80% | 100% | 100% | 100% | 100% | 74% | 14% | 100% | 100% |
| Cl.O=S1CCN(Cc2ccc(-c3ccc4ncnc(Nc5ccc(OCc6ccccc6)c(F)c5)c4c3)o2)CC1 [GW576924A] | 100% | 100% | 100% | 100% | 99% | 100% | 100% | 100% | 93% | 100% | 100% | 100% | 100% | 100% | 100% | 100% | 100% | 100% | 100% | 100% |
| CCS(=O)(=O)c1ccc(OC)c(Nc2ncc(-c3cccc(OC)c3)o2)c1 [GW580509X] | 100% | 94% | 97% | 100% | 100% | 100% | 100% | 100% | 98% | 100% | 100% | 100% | 100% | 100% | 100% | 100% | 92% | 100% | 100% | 100% |
| Nc1ncnc2occ(-c3ccc(NC(=O)Nc4cc(C(F)(F)F)ccc4F)cc3)c12 [GW770249X] | 100% | 100% | 9.7% | 15% | 94% | 100% | 100% | 100% | 89% | 77% | 98% | 71% | 82% | 100% | 100% | 38% | 100% | 100% | 100% | 100% |
| NS(=O)(=O)c1ccc(Nc2ncc(-c3ccccc3)o2)cc1 [GW572399X] | 81% | 100% | 100% | 100% | 83% | 100% | 100% | 100% | 84% | 100% | 84% | 100% | 100% | 100% | 78% | 100% | 91% | 96% | 100% | 100% |
| C[C@@H](Oc1cc(-n2cnc3ccc(OC4CCN(C)CC4)cc32)sc1C(N)=O)c1ccccc1Cl [GSK579289A] | 62% | 81% | 74% | 87% | 98% | 88% | 92% | 100% | 60% | 9.5% | 92% | 79% | 63% | 100% | 69% | 19% | 82% | 51% | 100% | 100% |
| COc1ccc2cc(-c3c(-c4ccncc4)nc(-c4ccc(S(C)(=O)=O)cc4C)n3C)ccc2c1 [SB-633825] | 93% | 82% | 53% | 18% | 77% | 63% | 69% | 90% | 100% | 93% | 65% | 75% | 35% | 91% | 65% | 57% | 53% | 63% | 81% | 70% |
| Cl.O=C(O[C@H]1CN[C@H](C#Cc2cc3ncnc(Nc4ccc5c(cnn5Cc5ccccc5)c4)c3s2)C1)N1CCOCC1 [GSK200398A] | 91% | 100% | 100% | 100% | 100% | 100% | 96% | 100% | 68% | 72% | 94% | 100% | 100% | 100% | 98% | 95% | 100% | 89% | 93% | 100% |
| O=C1Nc2ccc(C(=O)c3ccco3)cc2C1=Cc1cc(Cl)c(O)c(Cl)c1 [GW406108X] | 69% | 51% | 34% | 100% | 95% | 88% | 3.3% | 100% | 78% | 83% | 100% | 83% | 100% | 94% | 100% | 100% | 100% | 93% | 100% | 100% |
| COc1cc(/C=N/Nc2ncnc3[nH]ncc23)ccc1O [GW578748X] | 38% | 68% | 100% | 100% | 73% | 100% | 100% | 28% | 70% | 100% | 43% | 98% | 100% | 100% | 96% | 100% | 100% | 37% | 100% | 100% |
| COc1ccc(COc2ccc(Cc3cnc(N)nc3N)cc2OC)cc1 [GW632580X] | 100% | 100% | 92% | 100% | 93% | 86% | 95% | 100% | 100% | 84% | 97% | 77% | 100% | 95% | 77% | 85% | 94% | 86% | 100% | 100% |
| Cl.O=C(Nc1ccc(Oc2ccc3[nH]c(NC(=O)c4ccccc4)nc3c2)cc1)Nc1cc(C(F)(F)F)ccc1F [GW709042A] | 100% | 99% | 100% | 100% | 100% | 100% | 100% | 100% | 89% | 100% | 98% | 83% | 95% | 92% | 100% | 20% | 100% | 88% | 95% | 100% |
| COc1ccc2c(-c3ccnc(Nc4cccc(OC(F)(F)F)c4)n3)cnn2n1 [GW810372X] | 60% | 100% | 100% | 100% | 100% | 96% | 100% | 100% | 85% | 100% | 22% | 80% | 7.6% | 39% | 3.6% | 47% | 96% | 77% | 81% | 100% |
| NS(=O)(=O)c1ccc(N/N=C2\C(=O)Nc3ccc(C(=O)NCc4ccncc4)cc32)cc1 [GW300657X] | 83% | 45% | 68% | 100% | 76% | 82% | 48% | 40% | 80% | 79% | 84% | 89% | 92% | 97% | 62% | 64% | 95% | 72% | 96% | 75% |
| CCc1ccc(Oc2nccc(-c3c(-c4ccc(F)cc4)ncn3C3CCNCC3)n2)cc1 [SB-242719] | 98% | 100% | 87% | 100% | 92% | 96% | 99% | 100% | 100% | 96% | 100% | 96% | 100% | 100% | 100% | 100% | 100% | 83% | 25% | 100% |
